# In all, about 370,000 compounds went through this assay and about 620 (0.17%) were called active. What follows is part of a selection rich in actives, with near analogues and random picks from the rest. Unmarked numbers belong to inactive results.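 How the source made its calls: active means inhibition above the mean inhibition of all tested compounds plus 3 SD, set per campaign (cut at about 52% in these data); inactive means the rest.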
# Target: Nuclear receptor coactivator 2 (Homo sapiens) (UniProt Q15596)
# Test: decrease of SRC2 fusion reporter luminescence – cell-based, SRC2 inhibitor project, primary screen (AID 651957);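 further: 0% = DMSO treated cells and 100% = cells given Gossypol at 36 µM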
# Conditions: HEK293 GAL4-SRC2 luciferase reporter, at 9 µM, hits give high values
# Sequence of Nuclear receptor coactivator 2 (Homo sapiens) (Q15596 whole entry, looked up, the tested form may be a part): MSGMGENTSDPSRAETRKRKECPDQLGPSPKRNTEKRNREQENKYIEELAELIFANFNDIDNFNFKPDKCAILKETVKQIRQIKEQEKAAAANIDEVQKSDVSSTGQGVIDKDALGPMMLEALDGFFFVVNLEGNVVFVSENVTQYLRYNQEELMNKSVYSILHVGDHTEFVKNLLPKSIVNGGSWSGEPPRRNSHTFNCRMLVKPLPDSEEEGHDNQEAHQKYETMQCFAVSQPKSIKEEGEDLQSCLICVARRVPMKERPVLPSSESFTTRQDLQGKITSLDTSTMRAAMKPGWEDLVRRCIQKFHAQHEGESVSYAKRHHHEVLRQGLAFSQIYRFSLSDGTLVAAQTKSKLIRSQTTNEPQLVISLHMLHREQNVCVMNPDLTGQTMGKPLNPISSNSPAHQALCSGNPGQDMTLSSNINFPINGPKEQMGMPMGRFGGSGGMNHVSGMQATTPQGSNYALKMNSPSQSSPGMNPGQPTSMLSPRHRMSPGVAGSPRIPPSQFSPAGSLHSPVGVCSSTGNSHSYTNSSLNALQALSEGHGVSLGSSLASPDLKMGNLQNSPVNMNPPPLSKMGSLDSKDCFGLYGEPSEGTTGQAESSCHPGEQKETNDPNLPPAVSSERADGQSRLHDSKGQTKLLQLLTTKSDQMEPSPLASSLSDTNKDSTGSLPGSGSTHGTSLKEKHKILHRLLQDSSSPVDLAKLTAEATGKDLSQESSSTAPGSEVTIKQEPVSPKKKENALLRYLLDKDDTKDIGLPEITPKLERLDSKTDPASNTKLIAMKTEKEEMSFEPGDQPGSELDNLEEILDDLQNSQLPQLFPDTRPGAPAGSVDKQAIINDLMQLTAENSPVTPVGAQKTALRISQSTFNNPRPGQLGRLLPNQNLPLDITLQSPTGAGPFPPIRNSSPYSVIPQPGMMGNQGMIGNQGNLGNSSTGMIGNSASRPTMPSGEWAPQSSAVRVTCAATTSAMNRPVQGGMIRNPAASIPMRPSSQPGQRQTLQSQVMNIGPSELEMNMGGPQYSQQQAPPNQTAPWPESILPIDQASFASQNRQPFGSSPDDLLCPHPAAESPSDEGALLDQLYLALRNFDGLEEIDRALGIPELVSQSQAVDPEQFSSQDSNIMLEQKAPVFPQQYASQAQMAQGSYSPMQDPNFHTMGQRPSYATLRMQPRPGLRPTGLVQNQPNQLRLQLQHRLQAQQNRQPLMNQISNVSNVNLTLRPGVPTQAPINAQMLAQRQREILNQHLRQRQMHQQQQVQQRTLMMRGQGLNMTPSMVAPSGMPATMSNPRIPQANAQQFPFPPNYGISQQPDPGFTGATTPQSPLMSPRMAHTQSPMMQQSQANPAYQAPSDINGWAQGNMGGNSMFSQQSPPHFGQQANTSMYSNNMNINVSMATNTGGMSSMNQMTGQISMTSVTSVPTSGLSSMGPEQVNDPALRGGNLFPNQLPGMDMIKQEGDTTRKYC
row,SMILES,inhibition
1,CC(=O)Nc1ccc(NC(=O)C(C)n2c3ccccc3c3nc(=O)cc(C)n32)cc1 (stereo not given),-6.71%
2,OCCN1CCN(C(=S)c2ccc(-c3ccccc3)cc2)CC1,71.1% (active)
3,CCOC(=O)CNc1nc(Cl)nc(Nc2ccc(OC)cc2OC)n1,-23.9%
4,CCOC(=O)[C@]12CCCC3=C1N(CCC3)C(=O)[C@@H](CC(=O)N1CCSCC1)C2,12.6%
5,CN(c1ccc(OCC(=O)OCC(=O)Nc2cccc([N+](=O)[O-])c2)cc1)S(=O)(=O)c1ccc(F)cc1,5.05%
6,O=C(CCS(=O)(=O)c1ccccc1)Nc1ccc(Cl)c(Cl)c1,-2.79%
7,COc1ccc(NC(=O)CCCN2C(=O)C(c3ccccc3)Oc3cccnc32)cc1 (stereo not given),2.65%
8,CC(C)CC1NC(=O)c2cc(Cl)ccc2-n2c1nc1ccccc1c2=O (stereo not given),5.29%
9,COc1cccc(CN2CCN(Cc3ccc4cccc(F)c4n3)CC2CCO)c1 (stereo not given),-4.49%
10,CCC(CO)Nc1cccc2c1S(=O)(=O)N(Cc1cn(Cc3ccccc3C(F)(F)F)nn1)Cc1ccccc1O2 (stereo not given),-19.2%
11,CC(=O)NCc1ccc(S(=O)(=O)NC2CCN(Cc3ccccc3)CC2)cc1,6.61%
12,CC(=O)Nc1ccc(S(=O)(=O)N2CCCC2C(=O)O)cc1 (stereo not given),10.5%
13,COc1ccc(OC)c(NC(=O)c2cc(-c3cc(F)ccc3OCC3CCCO3)n[nH]2)c1 (stereo not given),75.3% (active)
14,Nc1[nH]c(/C=C2/CCCCC2n2[nH]c(=O)n(-c3ccccc3)c2=O)c(Cc2ccccc2)[n+]1Cc1ccccc1 (stereo not given),12.9%
15,N#C/C(=C/c1ccc(Cl)cc1)NC(=O)c1ccccc1,-29%
16,COC(=O)[C@]12C[C@H](CC(=O)NCc3cccc(C(F)(F)F)c3)C(=O)N(Cc3ccc4c(c3)OCO4)C1=C[C@H](COCc1ccccc1)O[C@@H]2C,4.24%
17,CCC(c1ccc(NC(=O)OC(C)(C)C)cc1)c1cc(OC)cc(OC)c1 (stereo not given),11.3%
18,CCOC(=O)N1CCN(C(=O)C[C@H]2C[C@@]3(C(=O)OC)C(=C[C@H](C(C)(C)C)O[C@@H]3C)N(Cc3ccc(Cl)cc3Cl)C2=O)CC1,23.9%
19,COC(=O)c1cc(S(=O)(=O)N2CCN(c3ccccc3C)CC2)cn1C,20.3%
20,CCOC(=O)[C@]12CCCC=C1N(Cc1ccc(OC)cc1)C(=O)[C@@H]2CC(=O)NCc1cccs1,7.23%
21,CCC(C)CN1C(=O)CN(S(C)(=O)=O)CC1(C)C(=O)Nc1ccc2c(c1)OCCO2 (stereo not given),-21.3%
22,O=S1(=O)c2c(cccc2N2CC[C@H](O)C2)O[C@@H]2CCN1C2,-22.3%
23,NS(=O)(=O)c1ccc(CCNC(=O)CN2C(=O)c3ccccc3S2(=O)=O)cc1,1.66%
24,CCOc1ccc(S(=O)(=O)NCCCn2ccnc2)cc1NC(C)=O,12.2%
25,CC(OC(=O)CN1C(=O)C2CCCCC2C1=O)C(=O)Nc1ncc(Cl)cc1Cl (stereo not given),1.55%
26,O=C(NCc1nnc(SCC(=O)N2CCCCCC2)o1)c1ccc(F)cc1,-14.4%
27,CS(=O)(=O)N1CCN=C1SCc1ccc(F)cc1,-10.1%
28,C=CCn1c(C)cc(C2=NNC(=NCC)SC2)c1C,84.4% (active)

row,SMILES,inhibition
1,CCOC(=O)CN(C(=O)COc1nc(C)cc(C)c1C#N)c1ccc(Cl)cc1,-18%
2,CCCCOCCCNC(=O)C[C@H]1C[C@@]2(C(=O)OC)C(=C[C@H](C(C)(C)C)O[C@@H]2C)N(CCc2ccc(OC)c(OC)c2)C1=O,1.08%
3,O=C1C=C(c2ccccc2)CCC1,-5.31%
4,Cc1nnc(SCC(=O)N2c3ccccc3C(C)(c3ccc(Cl)cc3)CC2(C)C)s1 (stereo not given),-11.4%
5,O=C(O)C1C2C=CC(C2)C1C(=O)N1CCN(CCO)CC1 (stereo not given),-0.51%
6,C[C@H](NC(=O)C1CC(=O)N(c2ccc3c(c2)OCO3)C1)C(=O)NCc1ccco1 (stereo not given in full),-21.3%
7,COc1ccc(-c2cc(-c3nnc(SCc4ccc([N+](=O)[O-])cc4)n3N)[nH]n2)cc1,-26.2%
8,Cc1ccc(CS(=O)(=O)CCC(=O)NC2CC2)cc1,-50%
9,O=S1(=O)c2ccc(Br)cc2OC[C@@H](Cc2ccccc2)N1Cc1cn(Cc2ccco2)nn1,-13.6%
10,CC(C)CNc1cccc2c1S(=O)(=O)N(Cc1cn(Cc3ccc(Cl)cc3)nn1)Cc1ccccc1O2,26.6%
11,Cc1ccc(NC(=O)CCOc2ccccc2)cc1S(=O)(=O)Nc1ccccc1Cl,9.26%
12,CC(=O)Nc1ccc(NC(=O)COC(=O)C2CCC(C(C)(C)C)CC2)cc1 (stereo not given),-24.4%
13,CCCCn1c(N)c(N(CC)C(=O)c2ccc(N(C)S(=O)(=O)c3ccc(C)cc3)cc2)c(=O)[nH]c1=O,-16.6%
14,O=C(CN1CCN(c2ccc(O)cc2)CC1)NC1CCCc2ccccc21 (stereo not given),0.42%
15,COCCn1c(C)cc(C(=O)COC(=O)CNC(=O)c2ccco2)c1C,-9.66%
16,COC(=O)C1=C(C)N(Cc2ccc(C(F)(F)F)cc2)C(=NCc2ccc(C(F)(F)F)cc2)NC1c1cccc(Cl)c1 (stereo not given),-4.35%
17,Cc1cc(C(=O)COC(=O)CNC(=O)c2ccc(F)cc2)c(C)n1Cc1ccco1,-4.87%
18,Cc1noc(C)c1NC(=O)Nc1ccc2c(c1)C(=O)N([C@H](C)CO)C[C@H](C)[C@H](CN(C)Cc1ccncc1)OCCCC[C@@H](C)O2,5.48%
19,C=CCN=C1NC(c2cccc(C(F)(F)F)c2)C(C(=O)OC)=C(C)N1C (stereo not given),-11.9%
20,Cc1sc2ncn(CC(=O)NCCCC(=O)NCc3ccc(F)cc3)c(=O)c2c1C,-10.8%
21,CCNC(=S)N1CCC(c2nc3cc(C)c(C)cc3[nH]2)CC1,-32.6%
22,Cc1ccc2oc(=O)c3cnn(CC(=O)N(Cc4ccco4)C4CCCCC4)c3c2c1,-25.6%
23,CC(C)(C)OC(=O)NCc1cc(F)ccc1/C=C/S(=O)(=O)NCCc1ccccc1,4.87%
24,Cc1ccc2nc(-c3ccc(Br)cc3)cn2c1,60.3% (active)
25,CC(=O)C1=C(C)N(Cc2ccccc2)C(=S)NC1c1cccc(Br)c1 (stereo not given),-0.56%
26,COc1ccc(C2=CN(Cc3ccccc3)C(c3ccc(OC)cc3)CC2=O)cc1 (stereo not given),12.8%
27,CCOC(=O)C(C(=O)c1ccccc1)C(c1ccccc1)c1nccc2ccccc12 (stereo not given),14.8%

# — PubChem BioAssay AID651957 (The Scripps Research Institute Molecular Screening Center, 2012)
